Out of some 370,000 compounds screened, about 2,000 (0.54%) were called active. The full list was thinned out, with actives kept by preference. Unmarked numbers belong to inactive results. Rule as the data show it: active = inhibition above about 30%; inactive = the rest.
Tested on: Crimean-Congo hemorrhagic fever virus L polyprotein viral ovarian tumor (vOTU) protease domain
Experiment: CCHFV vOTU protease inhibitors, primary screen, biochemical, Pep-AMC substrate, fluorescence (AID 651958); also: 0% = vehicle wells with enzyme and 100% = no enzyme wells
Details: at 11.5 µM, active compounds read high

Compound | inhibition
CC(C)Cn1c(N)c(C(=O)NCc2cccs2)c2nc3ccccc3nc21 | 85.8% (active)
CCCCCCCCN1C(=O)[C@@H](CC(=O)NCc2ccc(C)o2)C[C@@]2(C(=O)OC)C1=C[C@H](C(C)(C)C)O[C@@H]2C | 17.8%
COc1ccccc1CCNS(=O)(=O)c1cc2c3c(c1)C(C)C(=O)N3CCC2 (configuration not stated) | 14%
CN1CCCc2cc(C#N)c(=O)[nH]c21 | -314%
CC1CCCN(S(=O)(=O)c2ccc(N(C(=O)c3cnccn3)C(C(=O)NC3CCCCC3)c3cccs3)cc2)C1 (configuration not stated) | 3.18%
COc1ccc(C(C(=O)NC(C)(C)C)N(C(=O)Cn2nnc3ccccc32)c2ccc(C(C)=O)cc2)cc1O (configuration not stated) | 21.7%
COCCn1nnnc1C(c1cc2ccc(OC)cc2[nH]c1=O)N1CCc2ccccc2C1 (configuration not stated) | 103% (active)
CCC(C)(C(=O)NC1CCCC1)N(C(=O)CNC(C)=O)c1ccc(C)cc1 (configuration not stated) | 7.89%
Cc1nc2c(C(=O)NCc3cccs3)cnn2c(C)c1Cc1ccc(F)cc1 | 4.83%
Clc1ccc(CSc2nnc([C@@H]3CCCN3)o2)cc1 | 2.88%
CCC1(C)Cc2c(sc3nnn(CC(=O)Nc4ccc(Cl)cc4)c(=O)c23)CO1 (configuration not stated) | -1.67%
CN(CC1CCCO1)S(=O)(=O)c1ccc(C(=O)Nc2ccc(F)cc2)cc1 (configuration not stated) | 5.87%
O=C(O)CCN1C(=O)CC2(CCCCC2)C1=O | 2.77%
CC(Oc1cccc(Cl)c1)C(=O)Nc1ccc(S(=O)(=O)Nc2ncccn2)cc1 (configuration not stated) | -1.27%
CCN(CC)C(=O)C1=C(C)N(Cc2ccc(F)cc2)C(=O)C(CC(=O)NCc2cccc3ccccc23)C1 (configuration not stated) | 1.88%
OCc1nc(CO)n(Cc2ccccc2)n1 | -7.04%
CC1=NN(c2ccc(Cl)c(C(=O)O)c2)C(=O)/C1=C/c1ccc(-c2ccccc2[N+](=O)[O-])o1 | 32.7% (active)
COc1ccc(CN2C(CC(=O)Nc3cccnc3)c3ccc(C(F)(F)F)cc3S2(=O)=O)cc1 (configuration not stated) | 1.05%
COc1ccc(N2CCN(C3CCCCC3NS(=O)(=O)c3ccccc3)CC2)cc1 (configuration not stated) | 19.5%
COc1ccc2c(c1)CCc1cn3ncc(C#N)c3nc1-2 | -345%
CCOC(=O)N1CCC(NC(=O)Cc2cn(C)c3ccccc23)CC1 | 3.03%

Compound | inhibition
CCN(CC)CCCC(C)n1c2nc(=O)[nH]c(=O)c-2nc2cc(Cl)ccc21 (configuration not stated) | 95.2% (active)
COc1ccc2c(c1)C(C)=CC(C)(C)N2C(=O)Nc1ccccc1 | 51.4% (active)
COc1ccccc1C(=O)NCCC(=O)NN1C(=O)NC2(CCCCC2)C1=O | -3.82%
COc1cc2c(cc1OC)C(Cc1cc(OC)c(OC)cc1[N+](=O)[O-])=NCC2 | 40% (active)
CCc1ccc(C2C(C#N)=C(N)N(N(C)C)C3=C2C(=O)CCC3)s1 (configuration not stated) | 1.4%
COc1ccc(/C=N/NC(=O)Cn2cc(C(F)(F)F)ccc2=O)cc1 | 4.22%
CC(C(=O)Nc1ccccc1-c1ccccc1)N1CCOCC1 (configuration not stated) | 30% (active)
Cc1cc(OC(C)C(=O)Nc2ccc(S(=O)(=O)Nc3onc(C)c3C)cc2)cc(C)c1Cl (configuration not stated) | 35.2% (active)
Cc1ccc(NC(=O)COC(=O)C2C3CC4OC(=O)C2C4C3)cc1Cl (configuration not stated) | 6.39%
CCN(C[C@H]1N[C@@](CC)(C(=O)OC)[C@H]2C(=O)N(Cc3ccccc3)C(=O)[C@@H]12)S(=O)(=O)c1ccccc1 | 6.5%
Cc1nnc(NC(=O)Cn2c(=O)sc3ccccc32)s1 | -3.29%
CN1CCc2c(sc3c2c(NCc2ccco2)nc2nnnn23)C1 | -25.3%
COCCCNS(=O)(=O)c1cccc(S(=O)(=O)c2cccc(S(=O)(=O)NCCCOC)c2)c1 | -10.2%
CN(C)N1C(N)=C(C#N)C(c2ccc(Br)cc2)C2=C1CCCC2=O (configuration not stated) | 35.1% (active)
Cc1cn(C)c(=O)n(C)c1=O | -10.2%
CCOC(=O)c1ccc(NC(=O)C2CC(=O)Nc3nc4ccccc4n32)cc1 (configuration not stated) | 19.2%
CCOC(=O)NN1C(=O)c2ccccc2NC1c1ccccc1O (configuration not stated) | -25.4%
CN1c2ccc(C=O)c3c(C=O)ccc(c23)N(C)C1(C)C | 65.2% (active)
Cc1cc(C(=O)N/N=C/c2ccc(O)c([N+](=O)[O-])c2)c(C)n1-c1ccc(F)cc1 | 45.6% (active)
CCN(CC(=O)Nc1c(F)cccc1F)C(=O)c1cnc(C)cn1 | 32.8% (active)
Cc1noc(C)c1C(=O)OCC(=O)N1CCN(S(=O)(=O)c2ccc3ccccc3c2)CC1 | 4.27%

Compound | inhibition
Cc1ccc(CSc2nc3[nH]ncc3c(=O)[nH]2)cc1 | -0.35%
CCCS(=O)(=O)NC(=O)C1(C)CCN(C(=O)c2sccc2C)C1 (configuration not stated) | 47.1% (active)
COc1ccc(C(CNC(=O)COc2ccccc2OC)N2CCCCC2)cc1 (configuration not stated) | 0.37%
Cn1c(=NC(=O)c2ccco2)sc2cccc(F)c21 | 5.27%
O=C(O)Cc1csc(NC(=O)CSc2nnnn2-c2ccc(O)cc2)n1 | -4.88%
CCOC(=O)c1cc2c(=O)[nH]c(C(Cl)(Cl)Cl)nc2o1 | -3.85%
COc1c(F)c(F)c(-c2csc(N)n2)c(F)c1F | -1.03%
COc1ccc(Br)cc1S(=O)(=O)N1CCN=C1C | -6.47%
Oc1ccc(N=Cc2sc3ccccc3c2Cl)cc1 | 97.4% (active)
Cc1ccc(O)c(NC(=O)c2cc(-c3ccco3)on2)c1 | -0.2%
CCCNC(=O)c1ccc(N2CCC3(CC2)CC(c2ccc(Cl)cc2)=NO3)c([N+](=O)[O-])c1 | 5.33%
Cc1ccc(C(=O)NC2CC(C)(C)NC(C)(C)C2)c(C)c1 | -8.23%
O=C1C=C(NS(=O)(=O)c2ccccc2)C(=O)c2ccccc21 | 41.9% (active)
COCCNC(=O)C1C(=O)Nc2ccccc2C(=O)N1c1ccc2c(c1)OCCO2 (configuration not stated) | 26.3%
CCN(CC)CCn1c(=S)[nH]c2ncccc2c1=O | 3.47%
O=C(O)c1cc(S(=O)(=O)Nc2ccc3cn[nH]c3c2)ccc1Br | 36% (active)
COc1cc(CN2CCCC(C(=O)c3ccc(SC)cc3)C2)cc(Cl)c1O (configuration not stated) | 2.91%
COc1ccc(CNCCCNCc2ccc(OC)c(OC)c2)cc1OC | 5.96%
CC1(c2cccc(Br)c2)NC(=O)N(CC(=O)NCCC2=CCCCC2)C1=O (configuration not stated) | 6.44%
COc1cc(C(=O)N2CCN(C/C=C/c3ccccc3)CC2)cc(OC)c1C | 11.4%
CCNC(=O)N1CCCC(C(=O)c2ccc(-c3ccccc3)cc2)C1 (configuration not stated) | -6.51%

Compound | inhibition
O=c1ccn([C@@H]2O[C@H](CNS(=O)(=O)c3cc4ccccc4s3)[C@@H](O)[C@H]2O)c(=O)[nH]1 | -7.44%
O=C(NCCc1ccc(Cl)cc1Cl)c1cc([N+](=O)[O-])c[nH]c1=O | 30.7% (active)
CC(=O)OCc1cc(=O)n(C)c(=O)n1C | -3.25%
COc1ccc(S(=O)(=O)N(C)C[C@H]2OCc3cnnn3CCCC(=O)N([C@H](C)CO)C[C@H]2C)cc1 | -4.66%
COc1cc(Cl)c(C)cc1NC(=O)[C@@H]1CCCN1C(=O)c1cccs1 | -1.68%
CN(CC(=O)Nc1ccccc1F)CC(=O)Nc1ccccc1Br | -17.7%
O=[N+]([O-])c1ccc(NS(=O)(=O)c2ccccc2)c(Cl)c1 | 12.9%
Cc1ccc(S(=O)(=O)N(c2cccc(C)c2)C2CCS(=O)(=O)C2)cc1 (configuration not stated) | 4.15%
Cc1ccc(N(CCC(=O)O)S(=O)(=O)c2cccc(C(F)(F)F)c2)cc1 | -2.86%
CC(C)c1ccc(NC(=O)COC(=O)c2ccc(CN3CCCC3=O)cc2)cc1 | 3.69%
CC(=O)c1c(N)n(C)c(=O)n(C)c1=O | 5.25%
Cc1ccc(Sc2cc(N3CCOCC3)nc(-c3ccccc3)n2)cc1 | 13.3%
CCCc1ccc(C(=O)COC(=O)CN2C(=O)NC3(CCCCC3C)C2=O)cc1 (configuration not stated) | 16.5%
COc1ccc(C2=Nc3cc(C)ccc3OC2)cc1 | 14.7%
O=C(c1ccccc1)c1cccn1CC(=O)N1CCN(c2ccc(F)cc2)CC1 | -2.38%
N#Cc1cccc(CSc2nnc(CCCO)n2-c2ccccc2)c1 | -2.93%
CCCCN(CC(=O)Nc1cccc(S(=O)(=O)N2CCCC2)c1)Cc1nc2ccccc2c(=O)[nH]1 | 3.14%
Cc1cc(C)cc(NC(=S)NC2CC3CCCC(C2)N3Cc2cccs2)c1 (configuration not stated) | -9.42%
COc1ccc(-c2cn(-c3ccc(C)cc3)c(=O)n2CC(=O)Nc2ccc(OC)c(OC)c2)cc1 | 15.2%
